Mdm2 MdmX PPI – inhibitors of human Mdm2-MdmX association, primary screen, cell-based, luminescence, split luciferase, SaOS-2, uHTS; SaOS-2 split-luciferase Mdm2/MdmX complementation; inhibition, % at 8 µM; AID 485346, 2010; 330,000 tested, 3% active;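 active = inhibition of at least 50% at 8 µM in the primary screen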
PP1 counter – PP1-alpha phosphatase inhibitors, primary screen, counter-screen for PP5 inhibitor project, biochemical, fluorescence, OMFP substrate, single point; Serine/threonine-protein phosphatase PP1-alpha catalytic subunit (Homo sapiens), P62136; purified PP1alpha; inhibition, % at 6.7 µM; 320,000 tested, 0.9% active;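 active = inhibition above the mean inhibition of all tested compounds plus 3 SD, computed separately for each screening campaign, cut at about 15% in these data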
Target sequence (P62136 whole entry, looked up): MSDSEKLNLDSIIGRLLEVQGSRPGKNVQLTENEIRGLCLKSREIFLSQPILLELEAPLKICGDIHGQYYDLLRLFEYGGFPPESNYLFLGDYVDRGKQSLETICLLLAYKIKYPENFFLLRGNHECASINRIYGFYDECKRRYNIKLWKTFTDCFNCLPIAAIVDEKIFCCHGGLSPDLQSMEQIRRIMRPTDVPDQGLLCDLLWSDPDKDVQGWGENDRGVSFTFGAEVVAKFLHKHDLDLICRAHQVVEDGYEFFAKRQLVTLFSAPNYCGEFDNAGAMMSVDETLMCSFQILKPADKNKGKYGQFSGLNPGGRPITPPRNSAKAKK
CSC inhib – cancer stem cell viability inhibitors, primary screen, luminescence; cancer stem cell-like cells viability; inhibition, % at 7.5 µM; 300,000 tested, 1.1% active; AID 2717, 2010; in the data active = inhibition above about 75%; tested in HMLE shEcad cells
PP5 inh – PP5 phosphatase inhibitors, primary screen, biochemical, fluorescence | 320,000 tested, 0.18% active | Serine/threonine-protein phosphatase 5 (Homo sapiens), P53041 | inhibition, % at 6.7 µM | AID 1987, 2009 | purified PP5c, OMFP substrate fluorescence;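 active = inhibition above the campaign's mean inhibition across all tested compounds plus 3 SD, cut at about 9.5% in these data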;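 also: 0% = DMSO only and 100% = 100 µM cantharidin control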
Beta cell apopt – inhibitors of cytokine-induced beta cell apoptosis, primary screen, luminescence; protection from apoptosis, % (test concentration not listed); INS-1E cytokine-induced death, ATP luminescence, 48 h; percent of positive-control rescue, neutral wells zero; 300,000 tested, 0.8% active;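 active = Every replicate reaches about 75%, or at least half do and their mean reaches it too, limit read from the data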;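 also: 0% = cytokine-treated negative control wells and 100% = positive control rescue; higher means more ATP so stronger rescue from cytokine killing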
Calb FLC – C. albicans growth inhibition with fluconazole, primary screen, CaCi-2 strain, Alamar Blue fluorescence; 300,000 tested, 0.57% active; C. albicans CaCi-2 (fluconazole-resistant clinical isolate) + fluconazole, 48 h; AID 1979, 2009; growth inhibition, % (no concentration beside the values);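 active = growth inhibition above about 58% in most replicates, limit read from the data, passing the limit was not always enough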;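 also: all wells also contain fluconazole at 8 µg/ml as a sub-toxic cotreatment; 0% = median of DMSO wells and 100% = median of geldanamycin control wells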
Mdm2 MdmX conf – Mdm2-MdmX complex disruptors, retested hits, confirmation, luminescence, single concentration; shares compounds with Mdm2 MdmX PPI; Mdm2-MdmX binding, luminescent assay; inhibition, % at 8 µM; 10,000 tested, 55% active; AID 489028, 2010; in the data active = inhibition above about 40%
Full FLuc ctr – full-length luciferase signal inhibition, confirmation, counter-screen for Mdm2/MdmX interaction inhibitor project, cell-based, single concentration, SaOS-2; inhibition, % at 8 µM; shares compounds with Mdm2 MdmX PPI; 6,200 tested, 77% active; SaOS-2 full-length luciferase counterscreen, luminescence;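 active = mean inhibition at 8 µM reaching about 37%, which flags the compound as non-specific, limit read from the data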;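 also: p53-null SaOS-2 cells with luciferase driven by a doxycycline-inducible promoter; compound on cells about two nights before reading with doxycycline added after day one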
Starred values were filed as active, the others as inactive; ? = inconclusive; . = no result shown. Most compounds without a hit are left out; they make up all but 4.9% or so of the library.

SMILES	Mdm2 MdmX PPI	PP1 counter	CSC inhib	PP5 inh	Beta cell apopt	Calb FLC	Mdm2 MdmX conf	Full FLuc ctr
COCCn1c(-c2ccc(-c3ccccc3Cl)o2)nc2c1c(=O)[nH]c(=O)n2CC(C)C	59*	-1	-2	5	6	-1	-1	.
COc1ccc(-c2cc(-c3ccccc3)c(C#N)c(S(C)=O)n2)cc1 (stereo not drawn)	81*	-1	24	2	-6	11	21	.
COc1cc(OC)c(C(=O)O/N=C(\N)c2ccc(C)cc2)cc1OC	69*	2	4	0	-8	39	43*	104*
Cc1ccc(F)cc1NC(=O)CSc1n[nH]c(N)n1	-10	.	-10	.	-10	.	.	.
COc1ccc(CNC(=O)Cn2cnc3c(NCc4ccccc4)ncnc32)cc1	61*	.	.	.	.	.	28	.
CN1CCN(c2cc3c(c4c2[nH]c2ccccc24)C(=O)CC(C)(C)C3)CC1	57*	-2	6	4	.	101*	21	.
Cn1cccc1-c1cc(C(=O)N/N=C/c2ccc([N+](=O)[O-])cc2)[nH]n1	41	3	9	3	15	-12	.	.
O=C(Nc1ccc2ccccc2c1)C(c1ccccc1)C1CCCC1 (stereo not drawn)	57*	6	42	2	29	-25	59*	78*
COc1ccc2c(c1)CC/C2=N\OC(=O)c1cccc(C)c1	97*	2	6	3	-1	8	55*	13
COc1ccc(CCNC(=O)Cn2c(=O)n(-c3ccc(C)c(F)c3)c(=O)c3sccc32)cc1OC	26	0	-10	1	2	4	.	.
COc1ccc(-c2ccc([C@H]3[C@H]4C=CC[C@@H](C)[C@@H]4C(=O)N3Cc3ccccc3)c(F)c2)cc1C	29	7	36	2	2	4	.	.
O=S1(=O)N=C(N2CCOCC2)c2ccccc21	4	0	11	2	2	3	.	.
COc1ccc2cc(-c3ccccc3)ncc2c1	-127	-4	-3	2	5	-4	.	.
COc1ccc(O)c(/C=N/NC(=O)c2ccc(CSc3nc(C)cc(C)n3)cc2)c1	77*	8	110*	1	?	119*	74*	31
OC(COc1ccc(CNCCc2ccc(C(F)(F)F)cc2)cc1)CN1CCCCC1 (stereo not drawn)	100*	-14	16	0	6	-11	99*	53*
COc1cc2oc(=O)cc(-c3cccc(-c4cccc(C)c4)c3)c2c(OC)c1OC	62*	.	.	.	.	.	18	.
Cc1cccc(OCC(O)CN2CCOCC2)c1 (stereo not drawn)	3	.	-9	.	-13	13	.	.
Cc1ccc(/C(N)=N/OC(=O)C23CC4CC(CC(C4)C2)C3)cc1	20	-2	.	3	6	-4	.	.
COc1ccc(C2CC(c3ccccc3)=NN2c2ccc(S(N)(=O)=O)cc2)cc1 (stereo not drawn)	42	5	-14	1	6	53	.	.
Cc1ccc(-c2nn(-c3ccccc3)cc2C(=O)NCCCN2CCOCC2)cc1	10	-2	.	2	1	-11	.	.
Cc1cc(C)n(S(=O)(=O)/C=C/c2ccccc2)n1	73*	0	-14	-2	-11	-19	89*	52*
Cc1cc2c(cc1C)C(c1ccccc1OC(C)C)CC(=O)N2 (stereo not drawn)	57*	4	96*	2	41	19	55*	43*
Cc1cccc(C(=O)Nc2cccc(NC(=O)c3ccccc3)c2)c1	15	3	-2	4	8	16	.	.
O=C(c1ccccc1)c1nn(-c2ccccc2)c(=O)cc1C(F)(F)F	44	2	4	2	.	4	.	.
Cc1ccc2[nH]cc(/C=C/c3cc[n+](C)cc3)c2c1	72*	.	-10	.	121*	3	61*	57*
SMILES	Mdm2 MdmX PPI	PP1 counter	CSC inhib	PP5 inh	Beta cell apopt	Calb FLC	Mdm2 MdmX conf	Full FLuc ctr
CCCOc1ccc(NC(=O)CC2C(=O)N(CC)C(=S)N2CCNC(C)=O)cc1 (stereo not drawn)	-46	1	8	1	-4	6	.	.
COc1cc(/C=C/C(=O)N2CCN(C(=O)/C=C/c3cc(OC)c(OC)c(OC)c3)CC2)cc(OC)c1OC	64*	-4	-6	3	2	17	13	.
COc1ccc(-n2c(C)c(C(C)=O)c3cc(O)ccc32)cc1	93*	.	.	.	.	4	83*	54*
N=c1n(CCN2CCOCC2)c2ccccc2n1CC(=O)c1ccc(Cl)c(Cl)c1	-18	5	18	8	17	-6	.	.
CC(=O)Nc1ccc(Nc2cc(C)nc3c(-c4ccc(Cl)cc4)cnn23)cc1	81*	3	.	6	7	0	87*	156*
O=C(NC(NC(=S)Nc1ccc(Cl)c(Cl)c1)C(Cl)(Cl)Cl)c1ccco1 (stereo not drawn)	59*	3	66	1	10	-4	40	74*
CCN(CC)S(=O)(=O)c1cc(NC(=O)CSc2nc3c(cc2C#N)C(=O)CC(C)(C)C3)ccc1C	67*	2	52	2	7	3	63*	45*
CCCCNc1c(-c2cccc(-c3ccc(OC)cc3)c2)nc2ccc(C)cn12	99*	7	114*	4	92*	9	56*	66*
COc1ccc(Cl)cc1N(CC(=O)NCC(C)C)S(=O)(=O)c1ccc(C)c([N+](=O)[O-])c1	16	2	-17	-1	2	-14	.	.
Nc1nc(F)nc2c1ncn2[C@@H]1O[C@H](CO)[C@@H](O)[C@@H]1O	49	-5	-7	0	-6	.	.	.
N=c1ccn(Cc2ccccc2Cl)cc1	19	-3	-17	4	.	-4	.	.
COc1ccc(-c2oc3cc(OC)c(O)c(OC)c3c(=O)c2OC)cc1O	64*	-8	0	-1	11	11	42*	28
Cc1ccc([N+](=O)[O-])cc1NC(=S)NC(=O)C(C)(C)C	18	5	0	0	-4	-6	.	.
CC(C)(C)OC(=O)NCCCCCc1cn([C@@H](CO)C(=O)NCCCCCCCCCCC(=O)N2CCN(C(=O)OC(C)(C)C)CC2)nn1	62*	3	18	5	109*	.	6	.
